Experimental data reported in the supplement of paper PMC10338343.
± gives the standard deviation.

What follows are sequences tested on MILI (PIWIL2) piRISC loaded with piRNA #1 (26 nt) (assay: pre-steady-state target cleavage rate (min^-1); guide: piRNA #1 5'p-UGAGGUAGUAGGUUGUAUAGUAUCCA; MIWI and MILI are mouse PIWI proteins and EfPiwi is from a freshwater sponge; tags in brackets are library labels; higher = faster piRNA-guided slicing of the target). Conditions: auxiliary factor: 500 nM mouse GTSF1.
In short: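 The pre-steady-state cleavage rate was obtained by Cleave-'n-Seq with a burst-and-steady-state fit. A transcribed, DNA-blocked target RNA library (0.1 nM) was mixed with 1 nM active affinity-purified piRISC carrying one synthetic guide, with or without 500 nM GTSF1 partner protein, in HEPES–potassium acetate buffer at 33 °C for 0–8 or 0–960 min. Uncleaved targets were sequenced and normalised to depth and to weakly complementary targets, with three trials pooled and k3 capped at 0.0001 min^-1.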
GGAGACCUUACUAAACAACCUACUUCCUCA was tested, and the “pre-steady-state target cleavage rate” value was 0.0656 ± 0.014. In the case of GGAGACCUAUCUAUAGAACCUACUACCACA, the “pre-steady-state target cleavage rate” value is reported as 0.0472 ± 0.0098. With GGAGACCUAUGAUAACAACCUACUUCCUCA the “pre-steady-state target cleavage rate” value was 0.00353 ± 0.0025. GGAGACCUAACUAUUCAACCUACUACCUGA was tested, and the “pre-steady-state target cleavage rate” value was 0.0858 ± 0.03. With GGAGAGGAUACUAUACAAGCUACUUCCUCA the “pre-steady-state target cleavage rate” value was 0.0737 ± 0.013. In the case of GGAGACCUAUGAAUACAACAUACUACCUCA, the “pre-steady-state target cleavage rate” value is reported as 0.00332 ± 0.0021. For GGAGACCUAACAAUACAACCUACUACCACA, the “pre-steady-state target cleavage rate” value was 0.0755 ± 0.019. GGAGACCUAUGAUUACAACCUACUAUCCUCA was tested, and the “pre-steady-state target cleavage rate” value was 0.00664 ± 0.0027. For GGAGACCUAUGUAUACAACUUACUACCUCA, the “pre-steady-state target cleavage rate” value was 0.0134 ± 0.0024. With GGAGACCUUACAUAACAACCUACUACCUCA the “pre-steady-state target cleavage rate” value was 0.013 ± 0.0048. With GGAGACCUAUCUAUCAACCUACUACCUCA the “pre-steady-state target cleavage rate” value was 0.0205 ± 0.0047. For GGAGACCUAUCUAUACAACCUACGUACCUCA, the “pre-steady-state target cleavage rate” value was 0.0605 ± 0.012. In the case of GGAGACCUAUGAUUUCAAGCUACUACCUCA, the “pre-steady-state target cleavage rate” value is reported as 0.00713 ± 0.0026. In the case of GGAGUGGAUACUAUACAACAUACUACCUCA, the “pre-steady-state target cleavage rate” value is reported as 0.0845 ± 0.0098. GGAGACGAUACUAUACAACGUACUACCACA was tested, and the “pre-steady-state target cleavage rate” value was 0.0317 ± 0.0055. With GGAGACCUAUGUAUACAACCUACUACCUUCA the “pre-steady-state target cleavage rate” value was 0.0648 ± 0.0099. With GGAGACCUAUCUAUACAACCUACAACGUCA the “pre-steady-state target cleavage rate” value was 0.0102 ± 0.004. GGAGACGAUACUAUUGUACCUACUACCUCA was tested, and the “pre-steady-state target cleavage rate” value was 0.119 ± 0.0095. With GGAGACCAUACAAUUCAACCUACUACCUCA the “pre-steady-state target cleavage rate” value was 0.13 ± 0.013. In the case of GGAGACCUAUGAUAUCAACCUAGUACCUGA, the “pre-steady-state target cleavage rate” value is reported as less than 0.0001. GGAGACCUAUCUAUACAACCUUCUACCACA was tested, and the “pre-steady-state target cleavage rate” value was 0.00592 ± 0.0023. GGAGACCUAUGAAUACAACCUACUGACCUCA was tested, and the “pre-steady-state target cleavage rate” value was 0.00755 ± 0.0029. With GGAGACGAUACUAUACUACCUACUACGUCA the “pre-steady-state target cleavage rate” value was 0.138 ± 0.019. For GGAGUGGAUACUAUUCAACCUACUACGUCA, the “pre-steady-state target cleavage rate” value was 0.0439 ± 0.0069.
